Reference: PubChem BioAssay AID720549 (National Center for Advancing Translational Sciences (NCATS), 2013)
“And” between values parts separate entries of the source, which are not always exact repeats. Equal entries are not always repeated. Results filed as inconclusive are left out. Entries that show only a call come without a potency. The source made the active and inactive calls. The call rests on the fitted dose curve; in most records, active means well fitted inhibition curve with a large enough effect; inconclusive means small, poorly fitted or top-dose-only effect; inactive means flat fitted curve, though single readings scatter.

molecular target: RecQ-like DNA helicase BLM (Homo sapiens) (UniProt P54132); assay: qHTS for Inhibitors of Bloom's syndrome helicase (BLM): Helicase ATPase Orthogonal Confirmatory Assay for SAR; details: purified BLM helicase ATPase activity assay; series mostly up to 57.1 µM
Sequence (P54132 whole entry, looked up): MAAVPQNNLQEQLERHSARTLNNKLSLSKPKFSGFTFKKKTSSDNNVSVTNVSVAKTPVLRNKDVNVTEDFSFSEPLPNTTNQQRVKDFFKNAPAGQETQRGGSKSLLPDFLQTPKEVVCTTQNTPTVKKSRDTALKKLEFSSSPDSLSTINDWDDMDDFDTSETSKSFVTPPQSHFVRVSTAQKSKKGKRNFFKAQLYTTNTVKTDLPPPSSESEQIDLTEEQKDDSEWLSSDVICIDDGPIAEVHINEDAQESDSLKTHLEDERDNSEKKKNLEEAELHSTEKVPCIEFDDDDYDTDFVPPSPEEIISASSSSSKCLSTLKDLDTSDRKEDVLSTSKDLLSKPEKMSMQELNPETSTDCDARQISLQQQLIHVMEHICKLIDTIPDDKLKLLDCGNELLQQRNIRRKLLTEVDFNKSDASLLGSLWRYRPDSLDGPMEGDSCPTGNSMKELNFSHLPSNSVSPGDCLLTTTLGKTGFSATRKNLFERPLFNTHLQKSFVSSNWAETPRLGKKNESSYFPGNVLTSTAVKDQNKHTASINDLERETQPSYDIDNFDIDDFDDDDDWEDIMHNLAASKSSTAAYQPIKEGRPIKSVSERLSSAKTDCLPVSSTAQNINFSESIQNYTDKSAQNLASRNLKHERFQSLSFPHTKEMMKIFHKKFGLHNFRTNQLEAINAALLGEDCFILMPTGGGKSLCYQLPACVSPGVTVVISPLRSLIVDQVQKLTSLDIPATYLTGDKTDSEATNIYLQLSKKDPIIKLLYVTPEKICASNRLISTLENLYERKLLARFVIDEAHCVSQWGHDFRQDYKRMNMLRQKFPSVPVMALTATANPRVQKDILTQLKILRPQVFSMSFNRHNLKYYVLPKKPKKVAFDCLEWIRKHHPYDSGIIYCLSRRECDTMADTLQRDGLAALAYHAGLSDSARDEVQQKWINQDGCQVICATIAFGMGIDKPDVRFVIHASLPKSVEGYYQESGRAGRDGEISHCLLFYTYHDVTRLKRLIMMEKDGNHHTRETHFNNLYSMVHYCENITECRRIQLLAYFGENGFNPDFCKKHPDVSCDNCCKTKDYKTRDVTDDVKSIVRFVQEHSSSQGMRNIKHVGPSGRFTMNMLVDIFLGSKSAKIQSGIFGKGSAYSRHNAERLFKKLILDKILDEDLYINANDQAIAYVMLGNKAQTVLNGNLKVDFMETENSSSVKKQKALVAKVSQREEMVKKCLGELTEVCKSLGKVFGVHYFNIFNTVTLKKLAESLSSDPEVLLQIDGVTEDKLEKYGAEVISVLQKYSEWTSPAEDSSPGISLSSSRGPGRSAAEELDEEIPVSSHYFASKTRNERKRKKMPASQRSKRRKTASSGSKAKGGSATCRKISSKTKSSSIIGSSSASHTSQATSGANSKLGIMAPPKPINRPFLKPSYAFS
Text: Human RecQ DNA helicases participate in maintenance of genome stability and DNA repair. While other types of helicases have been explored as targets for drug development, members of the RecQ family have remained less well characterized. Mutations of the Bloom helicase gene have been associated with the rare human genetic disease called Bloom syndrome. […] Moreover, identified inhibitors can be used in cells and animal models to examine the consequences of inhibition on the survival of cancer cells where it has been shown that BLM plays an important role.
A fluorescence-based, biochemical assay in 1536 well format was developed to evaluate inhibition of BLM DNA unwinding activity. This assay was used to screen the MLPCN library. The resulting compounds were subjected to orthogonal and secondary biochemical assays to triage the initial hits, to classify compounds based on mode of action and to derive structure activity relationships (SARs) of candidate effectors. The data herein is the result of the Helicase ATPase orthogonal confirmatory assay. This luminescence assay employs a purified BLM enzyme and a single stranded BLM oligo substrate ([…]). For this assay increase in luminescence signal is greater than or equal to 700 RLU. Inhibition is the desired outcome for this assay.
NIH Chemical Genomics Center [NCGC]
NIH Molecular Libraries Probe Centers Network [MLPCN]
Assay Submitter (PI): Opher Gileadi, Structural Genomics Consortium, University of Oxford, UK
Three microliter of reaction buffer (25mM Tris-HCl pH 8.0, 50mM NaCl, 2mM MgCl2, 1mM DTT, and 0.01% Tween- 20, and 2nM BLM enzyme) was dispensed into a 1536-well assay plates (Greiner, solid white medium-binding) via Aurora Discovery BioRAPTR Flying Reagent Dispenser (FRD). Compounds (23nl each in columns 5-48) and control (23nl each in column 2 as dose-response) were transferred via a Kalypsys pintool equipped with a 1536-pin array. The plates were incubated for 15 min at room temperature followed by addition of 1 ul of substrates (200nM single-stranded oligonucleotide and 100uM ATP, final concentrations) to start the reaction. After 15 min., the reaction was terminated by the addition of 2.5ul of ADP-Glo Reagent I (Promega) to each well and incubation at room temperature for 30 min. Next, 5ul of ADP-Glo Reagent II (Promega) was added to each well. After 30 min at room temperature, the luminescence signal was detected using the ViewLux CCD imager. The data was normalized against no-inhibitor and no-enzyme controls and the resulting percent inhibition data were fitted to a sigmoidal dose response using a four-parameter Hill equation.

| SMILES | Potency |
| --- | --- |
| O=C(Nc1nnc(-c2ccncc2)s1)Nc1cccc2ccccc12 | 5.61 µM (active) |
| Nc1ccc(NC(=O)Nc2nnc(-c3ccncc3)s2)cc1C(F)(F)F | inactive |
| CCOC(=O)c1cccc(NC(=O)Nc2nnc(-c3ccncc3)s2)c1 | inactive |
| c1ccc2[nH]c(Nc3nnc(-c4ccncc4)s3)nc2c1 | inactive |
| Cc1cc(NC(=O)Nc2nnc(C3CCCCC3)s2)ccc1Cl | inactive |
| CC(=O)c1cccc(NC(=O)Nc2nnc(-c3ccncc3)s2)c1 | inactive |
| O=C(Nc1ccc(Cl)c(Cl)c1)Nc1nc(-c2ccncc2)cs1 | inactive |
| O=C(Nc1ccc(-n2ccnc2)c(F)c1)Nc1nnc(-c2ccncc2)s1 | 14.5 µM (active) |
| O=C(Nc1ccc(Cl)c([N+](=O)[O-])c1)Nc1nnc(-c2ccc(F)cc2)s1 | inactive |
| O=C(Nc1ccc2ccccc2c1)Nc1nnc(-c2ccncc2)s1 | 3.24 µM (active) |
| CN1CCN(c2nnc(NC(=O)Nc3ccc(Cl)c(Cl)c3)s2)CC1 | inactive |
| Cc1cc(NC(=O)Nc2nnc(-c3cccnc3)s2)ccc1F | inactive |
| Nc1cc(NC(=O)Nc2nnc(-c3ccncc3)s2)ccc1Cl | 20.4 µM (active) |
| O=C(Nc1nnc(-c2ccncc2)s1)Nc1cc(C(F)(F)F)ccc1F | inactive |
| O=C(Nc1ccc(Cl)c(Cl)c1)Nc1cccc(-c2ccncc2)n1 | inactive |
| O=c1c(Nc2ccc(Br)c(Br)c2)c(Nc2nnc(-c3ccncc3)s2)c1=O | 20.4 µM (active) |
| N#Cc1cc(NC(=O)Nc2nnc(-c3ccncc3)s2)ccc1F | 1.02 µM (active) |
| O=C(Nc1ccc2sccc2c1)Nc1nnc(-c2ccncc2)s1 | 7.25 µM (active) |
| O=C(Nc1ccc(-c2nc3ccccc3[nH]2)cc1)Nc1ccc2occc2c1 | inactive |
| O=c1c(Nc2ccc(Cl)c(Cl)c2)c(Nc2nnc(-c3ccncc3)s2)c1=O | 6.46 µM (active) |

| SMILES | Potency |
| --- | --- |
| O=C(Nc1ccc2c(c1)OCCO2)Nc1nnc(-c2ccncc2)s1 | inactive |
| Cc1cc(NC(=O)Nc2cccc(-c3ccncc3)n2)ccc1F | inactive |
| O=C(Nc1ccc(-n2cncn2)c(C(F)(F)F)c1)Nc1nnc(-c2ccncc2)s1 | 20.4 µM (active) |
| O=C(Nc1ccc2ccccc2c1)Nc1nnc(-c2ccncc2)o1 | inactive |
| O=C(Nc1ccc(Cl)c(Cl)c1)Nc1nnc(N2CCNCC2)s1 | inactive |
| O=C(Nc1nnc(-c2ccncc2)s1)Oc1ccc2ccccc2c1 | 32.4 µM (active) |
| O=C(Nc1ccc(-c2ccccc2)cc1)Nc1nnc(-c2ccncc2)s1 | inactive |
| O=C(Nc1ccc(Cl)c(Cl)c1)Nc1ccnc(-c2ccncc2)n1 | inactive |
| Nc1ccc(-c2nnc(NC(=O)Nc3ccc(Cl)c(Cl)c3)s2)cc1 | inactive |
| O=C(Nc1ccc2ccccc2c1)Nc1nnc(-c2ccc(Cl)cc2)s1 | inactive |
| O=C(Nc1nnc(-c2ccncc2)s1)Nc1ccc(Cl)cc1F | inactive |
| Cc1cc(Nc2c(Nc3nnc(-c4ccncc4)s3)c(=O)c2=O)ccc1Cl | inactive |
| N#Cc1cc(NC(=O)Nc2nnc(-c3ccncc3)s2)ccc1-c1cn[nH]c1 | 1.02 µM (active) and 5.13 µM (active) |
| N#Cc1cc(NC(=O)Nc2nnc(-c3ccncc3)s2)ccc1-c1ccc[nH]1 | 7.25 µM (active) |
| COc1ccc(NC(=O)Nc2ccc(-c3nc4ccccc4[nH]3)cc2)cc1OC | inactive |
| O=C(Nc1ccc(Cl)c(Cl)c1)Nc1ncc(-c2ccncc2)s1 | inactive |
| O=C(Nc1ccc(-c2nc3ccccc3[nH]2)cc1)Nc1ccc2c(c1)CCCO2 | inactive |
| O=C(Nc1ccc(F)c(C(F)(F)F)c1)Nc1nnc(-c2ccncc2)o1 | inactive |
| O=C(Nc1ccc2ccccc2c1)Nc1nnc(-c2ccc(Cl)cc2Cl)s1 | inactive |
| Cc1cc(NC(=O)Nc2nnc(C3CCCCC3)s2)ccc1F | inactive |
